Screening data deposited in PubChem by National Center for Advancing Translational Sciences (NCATS).
Rows were chosen to be rich in hits. Some 7% of all compounds tested hit in one or more screens of this group.
PI5P4K alpha inh: qHTS for Inhibitors of phosphatidylinositol 5-phosphate 4-kinase (PI5P4K); Phosphatidylinositol 5-phosphate 4-kinase type-2 alpha (Homo sapiens), P48426; PI5P4Kalpha enzyme, ADP-Glo luminescence, 60 min; active compounds read low; max response, %; hit rate 1.2% among 330,000; AID 652105, 2013; active means max response of -50% or lower; inconclusive means between -30% and -50%; inactive means -30% or higher; further: value at the top dose of about 77 µM; on the % scale 0 is the no-effect control and ±100 the full control effect
Target sequence (P48426 whole entry, looked up): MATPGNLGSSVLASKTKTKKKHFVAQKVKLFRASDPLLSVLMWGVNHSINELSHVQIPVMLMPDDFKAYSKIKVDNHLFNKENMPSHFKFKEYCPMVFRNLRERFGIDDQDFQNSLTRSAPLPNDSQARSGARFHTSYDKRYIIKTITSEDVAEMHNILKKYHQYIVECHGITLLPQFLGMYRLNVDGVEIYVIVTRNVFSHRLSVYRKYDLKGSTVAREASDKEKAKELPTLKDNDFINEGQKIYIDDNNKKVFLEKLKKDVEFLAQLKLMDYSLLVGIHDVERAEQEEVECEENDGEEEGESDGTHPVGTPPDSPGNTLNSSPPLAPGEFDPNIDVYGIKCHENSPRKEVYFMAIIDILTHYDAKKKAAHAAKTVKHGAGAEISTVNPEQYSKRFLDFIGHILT
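ADP-Glo luminescence end-point after a 60 min room-temperature kinase reaction. PI5P4Kalpha and substrate in HEPES pH 7.4 buffer with EGTA, 0.1% CHAPS and 5% DMSO; ATP at 5 microM final.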
BAZ2B block: qHTS Assay for Inhibitors of BAZ2B; AlphaScreen BAZ2B-H3K14Ac peptide displacement; Potency, µM (doses to about 114 µM), inactives show at the top dose activity change, negative = inhibition, usual class: inhibitors; hit rate 4.4% among 360,000; AID 504333, 2011; further: potency means the concentration at half of the fitted maximal effect; on the % scale 0 is the no-effect control and ±100 the full control effect; nearly all actives have a fitted effect of over 60% in size
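Complex of BAZ2B and biotin-H3K14Ac (50 nM apiece) forms over 30 min at RT, then faces library compounds up to 110 uM for another 30 min; AlphaScreen beads added, 20 min dark incubation, luminescence read.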
PLK1 PBD block: qHTS for Inhibitors of PLK1-PDB (polo-like kinase 1 - polo-box domain): Primary Screen. Potency, µM, without a hit: max response, negative = inhibition, actives largely listed as inhibitors. Plk1 PBD binding of FITC phosphopeptide, fluorescence polarization. hit rate 2.8% among 360,000; further: potency means the concentration at half of the fitted maximal effect; series mostly up to about 57 µM; on the % scale 0 is the no-effect control and ±100 the full control effect; nearly all actives have a fitted effect of over 65% in size
KAT2A inh: qHTS Assay for Inhibitors of GCN5L2 | Histone acetyltransferase KAT2A (Homo sapiens), Q92830 | Potency, µM (highest dose often 58.9 µM), without a hit: at the highest dose activity change, negative = inhibition, most hits filed as inhibitors | AID 504327, 2011 | GCN5L2 HAT assay, ThioGlo1 CoA-SH fluorescence | hit rate 0.21% among 390,000; further: potency means the concentration at half of the fitted maximal effect; on the % scale 0 is the no-effect control and ±100 the full control effect
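Titration-based screen in which CoA formation is detected via maleimide probe ThioGlo1 (50uM) turning fluorescent on thiol reaction; substrates H3(1-25) 75uM and acetyl-CoA 70uM, GCN5L2 20nM, 20 min incubation at room temperature.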
JMJD2A Tudor: qHTS Assay for Inhibitors of JMJD2A-Tudor Domain; Lysine-specific demethylase 4A (Homo sapiens), O75164; AID 504339, 2011; AlphaScreen JMJD2A-Tudor / H3K4me3 peptide binding; hit rate 4.4% among 390,000; Potency, µM (series often up to 114 µM), without a hit: at the top dose activity change, negative = inhibition, actives largely listed as inhibitors; further: potency means the concentration at half of the fitted maximal effect; on the % scale 0 is the no-effect control and ±100 the full control effect; nearly all actives have a fitted effect of over 50% in size
HP1b binding inh: HTS for Inhibitors of HP1-beta Chromodomain Interactions with Methylated Histone Tails; Chromobox protein homolog 1 (Homo sapiens), P83916; AlphaScreen HP1-beta / biotin-H3K9me3 peptide binding; Potency, µM (highest dose often 114 µM), for the others: top-dose activity change, negative = inhibition, hits mostly inhibitors; hit rate 0.56% among 390,000; further: potency means the concentration at half of the fitted maximal effect; nearly all actives have a fitted effect of over 70% in size
Target sequence (P83916 whole entry, looked up): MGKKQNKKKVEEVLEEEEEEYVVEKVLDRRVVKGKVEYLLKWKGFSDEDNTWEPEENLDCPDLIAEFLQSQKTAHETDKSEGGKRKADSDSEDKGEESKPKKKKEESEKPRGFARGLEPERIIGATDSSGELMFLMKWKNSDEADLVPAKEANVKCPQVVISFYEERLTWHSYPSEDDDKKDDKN
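HP1-beta protein (50 nM final) preincubated 30 min at room temperature with biotinylated H3(1-18)K9me3 peptide (50 nM) in PBS pH 7.4, 0.01% Tween-20, then compound added for 30 min. AlphaScreen streptavidin donor/nickel chelate acceptor beads (10 ug/mL final), 30 min dark, luminescence read.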
* = called active by the depositor; u = inconclusive; x = no result shown; ! = not confirmed by another sample; [ ] = another dose, or the depositor's remark. Unless noted, the call rests on the fitted dose curve; in most records, active means well fitted curve in the direction sought with a large enough effect; inconclusive means small, poorly fitted or top-dose-only effect, or another doubt; inactive means no such curve, though single readings can be large; an effect the other way counts as inactive or inconclusive.

SMILES	PI5P4K alpha inh	BAZ2B block	PLK1 PBD block	KAT2A inh	JMJD2A Tudor	HP1b binding inh
CN(CCc1nc2ccc(Cl)cc2[nH]1)Cc1nc(CC2CC2)no1	2	-14%	-9%	-11%	-29%	30%
CCOC(=O)C1CCCCN1Cc1cccc(Oc2ccccc2)c1 (centres undefined)	13	63%	-8%	-6%	65%	107%
COC(=O)c1cccc(Cn2c(Cl)c(/C=N/NC(=O)c3ccco3)sc2=O)c1	-9	56µM*	-28%	-7%	-18%	37%
COc1ccccc1CSc1nc2n(n1)C(c1ccccc1)C(C(=O)Nc1ccc(C)cc1)=C(C)N2 (centres undefined)	x	-4%	x	0%	-7%	15%
Cc1ccc(C2C(C(=O)c3ccco3)=C(O)C(=O)N2c2nnc(C)s2)cc1 (centres undefined)	x	-33%	-4%	-18%	79µM*	17%
O=C(/C=C/c1ccco1)Oc1cccc2cccnc12	-4	45µM*	5%	u	u	7%
O=C(Nc1ccccc1C(=O)N1CCCCC1)c1nsc2ccccc12	x	12%	x	-5%	1%	56%[57 µM]
Cc1nc2cc(C(=O)O)ccc2s1	x	2%	-10%	0%	-13%	47%
COc1ccc(-c2nnc(C3CCN(C(=O)c4ccccc4F)CC3)o2)cc1	x	u	x	-13%	56µM*	-3%
COc1ccc2[nH]c3c(Cl)ncnc3c2c1	11	8%	-12%	-12%	-7%	24%
Nc1nnc(SCC(=O)NNC(=O)c2ccccc2)s1	-7	-10%	-6%	-1%	-14%	27%
CN1C(c2ccc(F)cc2)=CS/C1=C(/C#N)c1nnc(N2CCOCC2)n1-c1ccccc1	1	-22%	-14%	-4%	-29%	32%
COc1ccc(N2CCN(c3nc4cc(C)ccc4cc3C=O)CC2)cc1	0	13µM*	-4%	-4%	22µM*	u
CN(C)CCCNC(=O)C(=O)NCC1OCCN1S(=O)(=O)c1cc(F)ccc1F (centres undefined)	2	x	0%	x	1%	41%
Oc1ccc(/C=N/n2c(-c3ccccc3)n[nH]c2=S)cc1	-4	-3%	-10%	-13%	20µM*	42%
COc1ccc(C(=O)O)c(O)c1OC	x	x	x	0%	x	x
NC(=S)N/N=C/c1cccc(O)c1O	1	8.9µM*	-3%	-6%	28µM*	26%
COc1ccc(-n2c(CC3C(=O)N(C)c4ccc(C)cc43)nc3ccccc3c2=O)cc1 (centres undefined)	x	-30%	x	-7%	-29%	39%
CC(C)(C)c1ccc(O)c(O)c1	-88*	-8%	-8%	-4%	13µM*	u
CC1CCCN(CCCOc2ccc(Br)cc2Cl)C1 (centres undefined)	7	u	-7%	-3%	1.1µM*	u
O=C(O)c1cc(N/N=C/c2ccc(N3CCOCC3)s2)ccc1Cl	-56*	50µM*	u	-23%	45µM*	u
Cc1nn(-c2nc(-c3ccc(F)cc3)cc(C(F)(F)F)n2)c(C)c1Cl	x	27%	x	1%	42%	69%
CC(Cl)C(=O)NN=C(c1ccccc1)c1ccccc1 (centres undefined)	0	-7%	5%	1%	-12%	41%
CCCCCCCCCCCCCCSCC(=O)O	x	x	x	10µM*	x	x
CC1=C(C(=O)OCc2ccccc2)C(c2ccc(Cl)cc2)NC(=O)N1CCCCCC(=O)O (centres undefined)	-10	-8%	-19%	-7%	-18%	15%
SMILES	PI5P4K alpha inh	BAZ2B block	PLK1 PBD block	KAT2A inh	JMJD2A Tudor	HP1b binding inh
COc1cc(CNCc2ccccn2)ccc1OCC(N)=O	x	14µM*	-1%	2%	50µM*	21%
Fc1ccc(COc2ccc(Br)cc2CNCc2ccncc2)cc1	x	50µM*	-6%	-6%	u	17%
COc1ccc(NC(=O)CSCC(=O)Oc2c(OC)cccc2OC)cc1	0	1%	-7%	0%	-7%	16%
O=C(Nc1ccccc1Cl)NN1CCCCCC1	1	x	-9%	x	1%	16%[57 µM]
COc1ccc(/C=C2/CCCC(CN(C)C)C2=O)cc1 (centres undefined)	2	x	24µM*	x	-24%	29%
COCc1ccc(CN2CCCC(CO)(Cc3ccccc3)C2)o1 (centres undefined)	8	-16%	1%	16%	-19%	39%
CC(C)c1ccc(N2C(=O)CC(Sc3nc4ccccc4o3)C2=O)cc1 (centres undefined)	x	0%	-19%	-9%	-15%	57%
CN(C)c1ccc(/C=C/c2ccc3ccccc3n2)cc1	-19	50µM*	-9%	-8%	u	5%
Cc1cc(F)ccc1Oc1cc(NN2CCCCC2)c([N+](=O)[O-])cc1[N+](=O)[O-]	52	u	-8%	-4%	u	-15%
O=[N+]([O-])c1c(NCCCO)cc(N2CCCCCC2)c2nonc12	5	2%	-5%	-6%	-16%	22%
Cc1cc(C)n2c(Nc3ccccc3)c(-c3ccccc3)nc2n1	x	-24%	x	-10%	-14%	28%
Cc1cc(/C=C2\SC(=S)NC2=O)c(C)n1C	x	45µM*	-9%	-3%	45µM*	-36%
O=S(=O)(NCc1cccs1)c1cccc2cccnc12	x	5%	-7%	4µM*	-4%	25%
Cc1ccc(/C=C/C(=O)OCC(=O)Nc2cccc(S(=O)(=O)N(C)C)c2)o1	1	79µM*	-8%	-10%	-29%	-25%
C/C(CC(=O)Nc1ccc(N(C)C)cc1)=N\NC(=O)c1ccccn1	-10	56µM*	-30%	-1%	u	u
Cn1c(CNC(=O)c2ccc(F)cc2)nc2ccccc21	-9	-4%	27µM*	u	u	u
